High-throughput results as filed in PubChem BioAssay.
D1 antagonist: blocks dopamine activation of the human D1 receptor; P21728; HEK293 TREx D1 cells, calcium flux, dopamine EC80; active compounds read low; activity change, negative = inhibition, % at 10 µM; 360,000 compounds, 3.2% hits; AID 504652; in the data active = activity change below about -30%; note: % is set by controls: 0 for no effect and ±100 for the full control effect
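Calcium flux readout: force-coupled, inducible Hek293 Trex D1 line, cells induced overnight at 30 C with tetracycline, dye-loaded 30–90 min at RT. Antagonism scored against EC80 dopamine challenge given 180 s after compound.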
DRD3 agonist: D3 dopamine receptor (human) agonism | max activation, % | AID 652048 | D3R DiscoveRx beta-arrestin cells, luminescence, 90 min | P35462 | 410,000 compounds, 0.58% hits; in the data active = max activation above about 30%; note: 0% is about no effect
Target sequence (P35462 whole entry, looked up): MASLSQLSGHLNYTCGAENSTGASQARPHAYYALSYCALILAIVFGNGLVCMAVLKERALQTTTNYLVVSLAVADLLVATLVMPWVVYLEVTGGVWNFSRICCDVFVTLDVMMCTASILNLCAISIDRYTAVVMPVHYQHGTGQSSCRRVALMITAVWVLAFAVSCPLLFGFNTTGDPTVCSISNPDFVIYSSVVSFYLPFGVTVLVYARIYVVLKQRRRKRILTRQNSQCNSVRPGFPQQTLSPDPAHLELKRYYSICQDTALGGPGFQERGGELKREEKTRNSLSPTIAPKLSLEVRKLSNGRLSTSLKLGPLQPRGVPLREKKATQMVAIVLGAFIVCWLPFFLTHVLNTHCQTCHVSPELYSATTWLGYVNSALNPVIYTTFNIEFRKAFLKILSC
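Agonist-mode cell screen: cells plated at 1500/well and incubated overnight at 37 °C, then exposed to library compounds for 90 min at 37 °C. Detection reagent was added for 30–60 min at room temperature, and luminescence was read.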
D1 agonist: agonists of human D1 dopamine receptor; P21728; activation, % at 2 µM; HEK293 T-REx D1 cells, calcium flux, agonist mode; AID 504660; 360,000 compounds, 1% hits; in the data active = activation above about 30%; note: 0% is about no effect
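Inducible HEK293 T-REx D1 cells, force-coupled to calcium signalling, were plated at 4000 cells/well with tetracycline and held overnight at 30 C. After no-wash calcium dye loading, compound-evoked calcium rise over 180 s flagged agonists.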
D3 antag: D3 dopamine receptor (human) antagonism | P35462 | D3R cells, DiscoveRx beta-arrestin luminescence, antagonist mode; active compounds read low | max response, negative = inhibition, % | 360,000 compounds, 2.5% hits; in the data active = max response below about -50%; inconclusive = no clear call, values can overlap the other calls; note: % is set by controls: 0 for no effect and ±100 for the full control effect
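Cells plated overnight at 1500 cells/well, then exposed to library compounds with dopamine controls for 90 minutes at 37 degrees C. DiscoveRx reagent added for 30–60 minutes at room temperature; luminescence read, quantitative HTS format.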
D1 PAM: enhances dopamine response at the human D1 receptor; HEK293 TREx D1 cells, calcium flux, dopamine EC20 potentiation; potentiation, % at 10 µM; 360,000 compounds, 0.036% hits; in the data active = potentiation above about 30%; note: 0% is about no effect
Starred values were filed as active, the others as inactive; ! = not confirmed by another sample. Rows were chosen to be rich in hits. Some 6.1% of all compounds tested hit in one or more screens of this group.

What do the screens show for `CCOc1ccc(CCNC(=O)CSCc2nc(-c3cccc(C)c3)oc2C)cc1OCC`?
D1 antagonist: 4; DRD3 agonist: 4; D1 agonist: 4; D1 PAM: -4

How did O=C(CSc1nc2c([nH]c3ccccc32)c(=O)n1-c1ccccc1F)NCC1CCCO1 (stereo unspecified) do in these assays?
D1 antagonist: 8; DRD3 agonist: -29; D1 agonist: 1; D3 antag: -78*; D1 PAM: 3

How did O=C(CC1C(=O)NCCN1C(=O)Nc1ccc(Cl)cc1)Nc1ccc(F)cc1 (stereo unspecified) do in these assays?
D1 antagonist: -51*; DRD3 agonist: -7; D1 agonist: 2; D3 antag: -11; D1 PAM: -8

What do the screens show for `Cc1ccc(C)c(S(=O)(=O)c2nnn3c2nc(Nc2ccc(F)c(Cl)c2)c2sccc23)c1`?
D1 antagonist: -8; DRD3 agonist: 4; D1 agonist: 3; D1 PAM: -7

Results for Cc1nn(C)c2c1c(-c1ccccc1)cc(=O)n2Cc1ccc(F)cc1 ?
D1 antagonist: 2; DRD3 agonist: 31*; D1 agonist: 20; D1 PAM: -6

How did COc1cccc(N2CN(CCc3ccccc3)CNC2=S)c1 do in these assays?
D1 antagonist: -30*; DRD3 agonist: 11; D1 agonist: 3; D3 antag: 7; D1 PAM: -6

What do the screens show for `O=C1NC2(NN1c1ccccc1)C1CC3CC(C1)CC2C3` (stereo unspecified)?
D1 antagonist: 5; DRD3 agonist: 2; D1 agonist: 43*; D3 antag: inconclusive; D1 PAM: 6

Results for c1ccc(Cc2ccc(OCCCNC3CCCC3)cc2)cc1 ?
D1 antagonist: -23; D1 agonist: 56*; D1 PAM: 2

Results for O=C(Nc1cccc(O)c1)c1cc(-c2ccccc2Cl)on1 ?
D1 antagonist: -36*; DRD3 agonist: -5; D1 agonist: 8; D3 antag: -20; D1 PAM: 4

Results for Cc1ccc(Cl)cc1-n1ncc2c(NCCCc3ccccc3)ncnc21 ?
D1 antagonist: -36*; DRD3 agonist: 2; D1 agonist: 8; D1 PAM: -3

Results for COc1ccc(-n2nc(C(=O)O)c3csc(N)c3c2=O)cc1 ?
D1 antagonist: 4; D1 agonist: 1; D1 PAM: 4

What do the screens show for `COc1ccc(C(CNC(=O)c2cccc(S(=O)(=O)N(C)c3ccccc3)c2)N2CCCC2)cc1` (stereo unspecified)?
D1 antagonist: -13; DRD3 agonist: -25; D1 agonist: 15; D3 antag: -66*; D1 PAM: -4

How did Cn1c(=O)oc2cc(S(=O)(=O)NCCC(=O)N3CCN(c4ccccc4F)CC3)ccc21 do in these assays?
D1 antagonist: -9; DRD3 agonist: 3; D1 agonist: 0; D3 antag: 2; D1 PAM: -10

What do the screens show for `O=c1cc(CN2CCOCC2)c2c(ccc3ccccc32)o1`?
D1 antagonist: -12; DRD3 agonist: 3; D1 agonist: 2; D3 antag: 25; D1 PAM: -3

What do the screens show for `COc1ccc(C(=O)NNC(=O)CN2CCC(n3nnc4cc(C(F)(F)F)ccc43)CC2)cc1`?
D1 antagonist: -18; DRD3 agonist: 11; D1 agonist: 27; D3 antag: 10; D1 PAM: -2

What do the screens show for `Cc1ccccc1NC(=O)c1sc2nc(-c3ccncc3)ccc2c1N`?
D1 antagonist: -17; DRD3 agonist: 6; D1 agonist: 48*; D1 PAM: -4

What do the screens show for `O=C(NC(c1ccccc1)c1ccsc1)C1CCN(CCOc2ccc(Cl)cc2Cl)CC1` (stereo unspecified)?
DRD3 agonist: 52*; D3 antag: 56

How did CCN(CC)S(=O)(=O)c1ccc2c(c1)c(=O)c(C(=O)N1CCc3ccccc3C1)cn2C do in these assays?
D1 antagonist: -37*; DRD3 agonist: -5; D1 agonist: 0; D3 antag: 14; D1 PAM: 5

How did Cc1nn(-c2cccc(Cl)c2)c2c1C(c1cccnc1)C(C#N)=C(N)O2 (stereo unspecified) do in these assays?
D1 antagonist: -36*; DRD3 agonist: 3; D1 agonist: 7; D3 antag: -23; D1 PAM: -1

How did CCN(c1ccccc1)S(=O)(=O)c1nnc(NC(=O)CC(C)C)s1 do in these assays?
D1 antagonist: 1; DRD3 agonist: -12; D1 agonist: 2; D3 antag: -66*; D1 PAM: -6

How did Cc1cc(/C=C2/NC(=O)N(Cc3ccccc3F)C2=O)c(C)n1-c1ccccn1 do in these assays?
D1 antagonist: -43*; DRD3 agonist: -6; D1 agonist: 2; D3 antag: -5; D1 PAM: -3

What do the screens show for `CCC(C)c1ccc(C(C)NC(=S)NCc2ccc(F)cc2)cc1` (stereo unspecified)?
D1 antagonist: -14; DRD3 agonist: -2; D1 agonist: 21; D3 antag: -13; D1 PAM: -4

How did Cc1ccc2onc(CC(=O)Nc3ccc(C(C)C)cc3)c2c1 do in these assays?
D1 antagonist: -74*; DRD3 agonist: -6; D1 agonist: 0; D1 PAM: -4

Results for O=C(c1ccc([N+](=O)[O-])cc1[N+](=O)[O-])N1CCc2ccccc21 ?
D1 antagonist: -11; DRD3 agonist: -13; D1 agonist: 2; D3 antag: -51*; D1 PAM: 0

What do the screens show for `O=C1c2ccccc2-c2onc3ccc(N4CCCC4)c1c23`?
D1 antagonist: -21; DRD3 agonist: -8; D1 agonist: 167*; D3 antag: inconclusive; D1 PAM: 8

What do the screens show for `C/C(=N\NS(=O)(=O)c1ccc(Cl)c([N+](=O)[O-])c1)c1ccc(C)o1`?
D1 antagonist: -16; DRD3 agonist: 7; D1 agonist: -2; D3 antag: -70*; D1 PAM: 0

How did CCOc1ccc(CNC(=O)c2ccc3c(c2)N(CC)CCS3)cc1 do in these assays?
D1 antagonist: 13; DRD3 agonist: -13; D1 agonist: 3; D3 antag: -67*; D1 PAM: -7

Results for CCN(c1ccc(C)cc1)S(=O)(=O)c1nnc(NC(=O)c2cccs2)s1 ?
D1 antagonist: -4; DRD3 agonist: -15; D1 agonist: 0; D1 PAM: -2

Results for CC(C)CC1Nc2ncnc(N3CCN(c4ccccc4)CC3)c2N(Cc2ccccc2)C1=O (stereo unspecified) ?
D1 antagonist: 2; DRD3 agonist: -12; D1 agonist: 1; D3 antag: -78*!; D1 PAM: -3

Results for Cc1ccc(S(=O)(=O)N(C)c2ccc(OCC(=O)OCc3c(C)noc3C)cc2)cc1 ?
D1 antagonist: -47*; DRD3 agonist: -2; D1 agonist: 24; D3 antag: inconclusive; D1 PAM: -1
